From the supplement of paper PMC6522484
± gives the standard deviation of the averaged measurements.

system: DLD1; assay: TCF/Wnt firefly luciferase reporter signal relative to plate median (fraction of plate median); higher = higher Wnt reporter signal; settings: 10 µM; treatment time 24 h; reporter: TCF4/Wnt
Procedure, shortened: (§1)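 Colorectal cancer cell lines carrying stably transduced lentiviral TCF/Wnt firefly luciferase reporters (7TFP or TCF4/Wnt) were plated in 384-well plates and treated 24 h later with kinase inhibitor library compounds at a final 10 µM for 24 h. Firefly luciferase or CellTiterGlo luminescence was read on parallel plates with a Tecan F500 reader. Signals were normalised per well to the plate median in webcellHTS2 (additive, no log transformation), and values are the mean of two independent replicates.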

Row | Structure (SMILES) | TCF/Wnt firefly luciferase reporter signal
1 | C[C@@H](N)[C@H]1CC[C@H](C(=O)Nc2ccncc2)CC1 | 1.32 ± 0.057
2 | Cc1csc(-c2nnc(Nc3ccc(Oc4ncccc4-c4ccnc(N)n4)cc3)c3ccccc23)c1 | 0.866 ± 0.13
3 | CC(C)c1cnn2c(NCc3ccccc3)cc(NCCCCCCN)nc12 | 1.52 ± 0.028
4 | CNC(=O)c1cc(Oc2ccc(NC(=O)Nc3ccc(Cl)c(C(F)(F)F)c3)cc2)ccn1 [Sorafenib (Nexavar)] | 0.883 ± 0.081
5 | Cc1cc2c(F)c(Oc3ncnn4cc(OC[C@@H](C)OC(=O)[C@H](C)N)c(C)c34)ccc2[nH]1 | 1.135 ± 0.0071
6 | COc1cc(CCc2cc(NC(=O)c3ccc(N4CC(C)NC(C)C4)cc3)n[nH]2)cc(OC)c1 (configuration not stated) | 0.718 ± 0.011
7 | CCCCOc1c(C(=O)c2c(F)cc(C)cc2F)c[nH]c2nncc1-2 | 0.617 ± 0.071
8 | CC(C)(C)c1cc(NC(=O)Nc2ccc(-c3cn4c(n3)sc3cc(OCCN5CCOCC5)ccc34)cc2)no1 [Quizartinib (AC220)] | 1.04 ± 0.014
9 | C[C@H](NC(=O)/C(C#N)=C/c1cccc(Br)n1)c1ccccc1 | 0.057 ± 0.015

system: HCT116; assay: as above; settings: 10 µM; treatment time 24 h; reporter: TCF4/Wnt
Procedure, shortened: as §1

Row | Structure (SMILES) | TCF/Wnt firefly luciferase reporter signal
10 | C[C@@H](N)[C@H]1CC[C@H](C(=O)Nc2ccncc2)CC1 | 1.53 ± 0.064
11 | Cc1csc(-c2nnc(Nc3ccc(Oc4ncccc4-c4ccnc(N)n4)cc3)c3ccccc23)c1 | 1.75 ± 0.14
12 | CC(C)c1cnn2c(NCc3ccccc3)cc(NCCCCCCN)nc12 | 0.988 ± 0.14
13 | CNC(=O)c1cc(Oc2ccc(NC(=O)Nc3ccc(Cl)c(C(F)(F)F)c3)cc2)ccn1 [Sorafenib (Nexavar)] | 1.06 ± 0.078
14 | Cc1cc2c(F)c(Oc3ncnn4cc(OC[C@@H](C)OC(=O)[C@H](C)N)c(C)c34)ccc2[nH]1 | 0.852 ± 0.16
15 | COc1cc(CCc2cc(NC(=O)c3ccc(N4CC(C)NC(C)C4)cc3)n[nH]2)cc(OC)c1 (configuration not stated) | 0.502 ± 0.34
16 | CCCCOc1c(C(=O)c2c(F)cc(C)cc2F)c[nH]c2nncc1-2 | 0.879 ± 0.098
17 | CC(C)(C)c1cc(NC(=O)Nc2ccc(-c3cn4c(n3)sc3cc(OCCN5CCOCC5)ccc34)cc2)no1 [Quizartinib (AC220)] | 1.22 ± 0.18
18 | C[C@H](NC(=O)/C(C#N)=C/c1cccc(Br)n1)c1ccccc1 | 0.0323 ± 0.02

system: SW480; assay: as above; settings: 10 µM; treatment time 24 h; reporter: 7TFP
Procedure, shortened: as §1

Row | Structure (SMILES) | TCF/Wnt firefly luciferase reporter signal
19 | C[C@@H](N)[C@H]1CC[C@H](C(=O)Nc2ccncc2)CC1 | 1.18 ± 0.057
20 | Cc1csc(-c2nnc(Nc3ccc(Oc4ncccc4-c4ccnc(N)n4)cc3)c3ccccc23)c1 | 0.983 ± 0.067
21 | CC(C)c1cnn2c(NCc3ccccc3)cc(NCCCCCCN)nc12 | 1.2 ± 0.17
22 | CNC(=O)c1cc(Oc2ccc(NC(=O)Nc3ccc(Cl)c(C(F)(F)F)c3)cc2)ccn1 [Sorafenib (Nexavar)] | 1.19 ± 0.057
23 | Cc1cc2c(F)c(Oc3ncnn4cc(OC[C@@H](C)OC(=O)[C@H](C)N)c(C)c34)ccc2[nH]1 | 1.28 ± 0.099
24 | COc1cc(CCc2cc(NC(=O)c3ccc(N4CC(C)NC(C)C4)cc3)n[nH]2)cc(OC)c1 (configuration not stated) | 0.93 ± 0.099
25 | CCCCOc1c(C(=O)c2c(F)cc(C)cc2F)c[nH]c2nncc1-2 | 0.391 ± 0.12
26 | CC(C)(C)c1cc(NC(=O)Nc2ccc(-c3cn4c(n3)sc3cc(OCCN5CCOCC5)ccc34)cc2)no1 [Quizartinib (AC220)] | 1.26 ± 0.021
27 | C[C@H](NC(=O)/C(C#N)=C/c1cccc(Br)n1)c1ccccc1 | 0.0234 ± 0.012
